From PubChem BioAssay (Tox21)
“And” between values parts separate entries of the source, which are not always exact repeats. Equal values may be shown once. Inconclusive results are not listed. Where a structure was tested more than once in an assay, its records may differ in their call. The source made the active and inactive calls. Unless noted, calls follow the shape of the dose curve; as a rule, active = well fitted curve in the direction sought with a large enough effect in the repeat runs; inconclusive = weak or mixed curves; inactive = no such curve, though single readings can be large; an effect the other way counts as inactive or inconclusive.

Assays:
[1] = qHTS assay to identify small molecule antagonists of the progesterone receptor (PR) signaling pathway - cell viability counter screen (AID 1346798); also: series mostly up to about 92 µM; nearly all actives have a fitted effect of over 50% in size
Outline: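 PR-UAS-bla HEK293T cells in medium with 2% charcoal-stripped FBS were treated with compounds plus R5020 for 16 hr at 37C. Cell viability was then read by CellTiter-Glo luminescence after 30 min at room temperature in the same wells.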

[2] = qHTS assay to identify small molecule agonists of the progesterone receptor (PR) signaling pathway - cell viability counter screen (AID 1346799; calls by dose curve; also: nearly all actives have a fitted effect of over 45% in size)
Outline: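 PR-UAS-bla HEK293T cells, 3,000 per well in medium with 2% charcoal-stripped FBS, were preincubated 6 hr at 37C, then exposed to compounds for 16 hr; viability was read as CellTiter-Glo luminescence after 30 min at room temperature.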

[3] = qHTS assay to identify small molecule agonists of the TGF-beta/Smad signaling pathway - cell viability counter screen (AID 1346829); also: top concentration of the series differs between compounds; nearly all actives have a fitted effect of over 45% in size
Outline: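 HEK 293T SBE-bla line, 5 hr compound exposure at 37 C, multiplexed CellTiter-Glo viability read by luminescence.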

[4] = qHTS assay to identify small molecule agonists of the TGF-beta/Smad signaling pathway (AID 1346859; active = well fitted activation curve with a large enough effect in the signal ratio in the repeat runs, not every such curve was filed as active; the % refers to the signal ratio; also: series mostly up to about 77 µM)
Outline: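 HEK 293T cells stably carrying a beta-lactamase reporter driven by the Smad binding element were seeded overnight, exposed to DMSO-dissolved compounds for 5 hr at 37 C, 5% CO2, then loaded with FRET substrate for 2 hr at room temperature.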

[5] = molecular target: Thyrotropin-releasing hormone receptor (Homo sapiens) (UniProt P34981); experiment: qHTS assay to identify small molecule antagonists of the thyrotropin-releasing hormone receptor (TRHR) signaling pathway (AID 1346877; active = well fitted inhibition curve with a large enough effect in the repeat runs, not every such curve was filed as active; also: series mostly up to about 51 µM)
Outline: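 Cells (TRHR-HEK293) are plated and kept 18 h at 37 °C/5% CO2. A calcium-sensitive dye is added for 2 h, compound follows for 5 min at room temperature, and TRH is then given at 1 nM final.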

[6] = molecular target: Thyrotropin-releasing hormone receptor (Homo sapiens) (UniProt P34981); experiment: qHTS assay to identify small molecule agonists of the thyrotropin-releasing hormone receptor (TRHR) signaling pathway (AID 1346891; calls by dose curve; also: series mostly up to about 58 µM)
Outline: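 TRHR-expressing HEK293 cells were plated 18 h at 37 °C/5% CO2, loaded with calcium dye 2 h at 37 °C, then given compound in DMSO; fluorescence was read kinetically for 3 min at 1 s intervals.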

[7] = Human pregnane X receptor (PXR) small molecule agonists, qHTS cell viability counter screen (AID 1346977); also: nearly all actives have a fitted effect of over 50% in size; also: potency is read from the fitted curve at half-maximal effect
Outline: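 PXR-Luc HepG2 cells in medium with 5% charcoal-stripped FBS were pre-incubated 5hr, then exposed to compounds for 24hr at 37C. Viability was read in the same wells by CellTiter-Fluor fluorescence, reagent added after 23hr with a 1hr incubation.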

[8] = Caspase-3/7 induction in HepG2 cells by small molecules, qHTS assay (AID 1346978); also: nearly all actives have a fitted effect of over 15% in size
Outline: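 Wild-type HepG2 cells, 2,000/well, settled 5 hr at 37 C and 5% CO2, then compound-treated for 17 hr; caspase-3/7 activity read by luminescent Caspase-Glo 3/7 after 30 min at room temperature.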

[9] = Caspase-3/7 induction in CHO-K1 cells by small molecules, qHTS cell viability counter screen (AID 1346979); also: nearly all actives have a fitted effect of over 35% in size; also: potency is read from the fitted curve at half-maximal effect
Outline: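 Wild-type CHO-K1 cells were seeded at 1,500 per well, rested 5hr at 37 C, then exposed to compounds in DMSO. After 16hr, CellTiter-Fluor reagent was added and fluorescence read 1hr later as the viability measure.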

[10] = Caspase-3/7 induction in CHO-K1 cells by small molecules, qHTS assay (AID 1346980); also: nearly all actives have a fitted effect of over 15% in size
Outline: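 Wild-type CHO-K1 cells exposed to compounds for 17hr at 37 C, 5% CO2. Caspase-3/7 activity then measured by Caspase-Glo 3/7 luminescence after 30min at room temperature.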

[11] = Caspase-3/7 induction in HepG2 cells by small molecules, qHTS cell viability counter screen (AID 1346981); also: series mostly up to about 92 µM; nearly all actives have a fitted effect of over 30% in size
Outline: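 Steps: seed 2,000 HepG2 cells per well; incubate 5 hr at 37 C; pin-add compounds in DMSO; incubate 16 hr; add CellTiter-Fluor; after 1 hr at 37 C and 5% CO2, read fluorescence.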

[12] = molecular target: Nuclear receptor subfamily 1 group I member 2 (Homo sapiens) (UniProt O75469); experiment: Human pregnane X receptor (PXR) small molecule agonists, qHTS assay (AID 1346982); also: nearly all actives have a fitted effect of over 35% in size; also: potency is read from the fitted curve at half-maximal effect
Outline: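 Agonist mode qHTS: PXR-Luc HepG2 cells plated 5 hr before DMSO-dissolved compounds were pinned in, cultured 24 hr at 37 C, 5% CO2; ONE-Glo luminescence readout.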

[13] = molecular target: Cytochrome P450 2D6 (Homo sapiens) (UniProt P10635); experiment: Cytochrome P450 Family 2 Subfamily D Member 6 (CYP2D6) small molecule antagonists: luciferase reporter qHTS assay (AID 1671196); also: nearly all actives have a fitted effect of over 50% in size; also: potency is read from the fitted curve at half-maximal effect
Outline: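 P450-Glo format: CYP2D6 converts a proluciferin substrate to luciferin in an NADPH-driven reaction lasting 1 h at room temperature. Light output, proportional to CYP2D6 activity, reflects interference by test chemicals.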

[14] = molecular target: Cytochrome P450 2C19 (Homo sapiens) (UniProt P33261); experiment: Cytochrome P450 Family 2 Subfamily C Member 19 (CYP2C19) small molecule antagonists: luciferase reporter qHTS assay (AID 1671197); also: nearly all actives have a fitted effect of over 65% in size; also: potency is read from the fitted curve at half-maximal effect
Outline: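 First, compounds are pinned into enzyme-substrate mix and held 10 min at room temperature. Second, NADPH regeneration solution is added and plates incubate 1 h at 37C. Third, detection reagent is added and luminescence read after 20 min.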

[15] = molecular target: Cytochrome P450 1A2 (Homo sapiens) (UniProt P05177); experiment: Cytochrome P450 Family 1 Subfamily A Member 2 (CYP1A2) small molecule antagonists: luciferase reporter qHTS assay (AID 1671199); also: nearly all actives have a fitted effect of over 50% in size; also: potency is read from the fitted curve at half-maximal effect
Outline: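 Inhibition of CYP1A2 conversion of proluciferin to luciferin, detected by luminescence. Reaction run 1 h at room temperature with NADPH regeneration after brief compound preincubation.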

[16] = molecular target: Voltage-gated inwardly rectifying potassium channel KCNH2 (Homo sapiens) (UniProt Q12809); experiment: Human Ether-a-go-go-Related Gene (hERG) channel small molecule antagonists: fluorescence cell-based qHTS assay (AID 1671200)
Outline: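 U2OS cells expressing the channel were plated at 1000 cells/well, incubated overnight at 37 C, then loaded with FluxOR II thallium-sensitive dye for 1 h at room temperature in the dark, with a further 10 min at room temperature before stimulation.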

[17] = qHTS assay to identify small molecule antagonists of the TGF-beta/Smad signaling pathway - cell viability counter screen (AID 1346824); also: nearly all actives have a fitted effect of over 50% in size
Outline: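 SBE-bla HEK 293T cells, incubated overnight, then compound plus 0.25 ng/mL TGF-beta1 (stock added) for 5 hr at 37 C. Viability was read in the same wells by CellTiter-Glo luminescence after 30 min at room temperature.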

[18] = molecular target: Cytochrome P450 2C9 (Homo sapiens) (UniProt P11712); experiment: Cytochrome P450 Family 2 Subfamily C Member 9 (CYP2C9) small molecule antagonists: luciferase reporter qHTS assay (AID 1671198); also: nearly all actives have a fitted effect of over 50% in size; also: potency is read from the fitted curve at half-maximal effect
Outline: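 P450-Glo proluciferin substrate with CYP2C9 enzyme; 10 min RT preincubation, then NADPH regeneration 1 h at 37C; luciferin detection reagent 20 min RT, luminescence in relative luminescence units.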

Measured: Potency

Chain of Cytochrome P450 2C9 (Homo sapiens) (P11712 whole entry, looked up): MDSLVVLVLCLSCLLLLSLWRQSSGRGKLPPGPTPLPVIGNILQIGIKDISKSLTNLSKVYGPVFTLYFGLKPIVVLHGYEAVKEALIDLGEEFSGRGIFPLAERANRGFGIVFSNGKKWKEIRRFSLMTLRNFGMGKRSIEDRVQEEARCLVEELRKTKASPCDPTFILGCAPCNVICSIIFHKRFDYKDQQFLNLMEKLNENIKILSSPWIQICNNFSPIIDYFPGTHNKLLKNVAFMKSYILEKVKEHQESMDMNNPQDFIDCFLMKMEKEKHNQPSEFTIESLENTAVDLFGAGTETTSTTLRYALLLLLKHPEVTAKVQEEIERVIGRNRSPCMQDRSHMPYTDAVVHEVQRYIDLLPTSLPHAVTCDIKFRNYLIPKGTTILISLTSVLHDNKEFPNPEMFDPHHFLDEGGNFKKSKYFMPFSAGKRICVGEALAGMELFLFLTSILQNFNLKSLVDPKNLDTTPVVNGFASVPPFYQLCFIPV
Chain of Thyrotropin-releasing hormone receptor (Homo sapiens) (P34981 whole entry, looked up): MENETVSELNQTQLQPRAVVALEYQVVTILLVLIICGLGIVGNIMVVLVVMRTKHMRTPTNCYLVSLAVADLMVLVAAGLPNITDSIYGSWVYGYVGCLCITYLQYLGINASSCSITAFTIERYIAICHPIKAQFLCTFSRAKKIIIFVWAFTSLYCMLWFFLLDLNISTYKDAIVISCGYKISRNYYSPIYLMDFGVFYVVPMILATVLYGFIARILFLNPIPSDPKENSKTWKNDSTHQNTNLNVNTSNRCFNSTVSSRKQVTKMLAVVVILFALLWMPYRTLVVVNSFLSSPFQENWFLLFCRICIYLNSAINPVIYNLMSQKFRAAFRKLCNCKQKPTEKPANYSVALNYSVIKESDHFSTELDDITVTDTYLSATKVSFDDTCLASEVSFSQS
Chain of Cytochrome P450 2C19 (Homo sapiens) (P33261 whole entry, looked up): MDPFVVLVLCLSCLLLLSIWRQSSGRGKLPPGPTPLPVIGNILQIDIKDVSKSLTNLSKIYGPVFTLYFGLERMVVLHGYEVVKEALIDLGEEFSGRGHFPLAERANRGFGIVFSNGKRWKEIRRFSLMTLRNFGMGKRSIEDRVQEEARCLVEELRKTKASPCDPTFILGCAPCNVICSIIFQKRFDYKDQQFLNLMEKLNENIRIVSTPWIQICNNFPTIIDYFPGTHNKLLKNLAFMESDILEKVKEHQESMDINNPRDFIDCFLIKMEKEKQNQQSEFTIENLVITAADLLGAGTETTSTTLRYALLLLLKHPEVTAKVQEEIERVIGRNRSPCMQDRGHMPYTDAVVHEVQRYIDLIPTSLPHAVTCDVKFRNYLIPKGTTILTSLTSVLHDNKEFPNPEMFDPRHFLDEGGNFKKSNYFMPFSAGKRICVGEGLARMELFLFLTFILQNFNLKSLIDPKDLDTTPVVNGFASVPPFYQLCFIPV
Chain of Nuclear receptor subfamily 1 group I member 2 (Homo sapiens) (O75469 whole entry, looked up): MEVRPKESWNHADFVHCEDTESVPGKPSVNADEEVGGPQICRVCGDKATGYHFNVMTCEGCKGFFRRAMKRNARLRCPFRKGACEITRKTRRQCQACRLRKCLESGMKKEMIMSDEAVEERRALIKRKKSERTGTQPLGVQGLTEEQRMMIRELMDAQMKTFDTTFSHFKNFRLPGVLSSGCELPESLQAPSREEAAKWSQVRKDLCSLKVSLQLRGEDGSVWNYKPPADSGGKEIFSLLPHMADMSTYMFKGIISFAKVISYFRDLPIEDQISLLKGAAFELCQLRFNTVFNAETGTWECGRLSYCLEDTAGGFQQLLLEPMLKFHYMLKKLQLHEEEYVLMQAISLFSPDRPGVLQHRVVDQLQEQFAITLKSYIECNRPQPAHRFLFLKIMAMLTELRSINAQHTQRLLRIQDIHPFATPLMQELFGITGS
Chain of Cytochrome P450 1A2 (Homo sapiens) (P05177 whole entry, looked up): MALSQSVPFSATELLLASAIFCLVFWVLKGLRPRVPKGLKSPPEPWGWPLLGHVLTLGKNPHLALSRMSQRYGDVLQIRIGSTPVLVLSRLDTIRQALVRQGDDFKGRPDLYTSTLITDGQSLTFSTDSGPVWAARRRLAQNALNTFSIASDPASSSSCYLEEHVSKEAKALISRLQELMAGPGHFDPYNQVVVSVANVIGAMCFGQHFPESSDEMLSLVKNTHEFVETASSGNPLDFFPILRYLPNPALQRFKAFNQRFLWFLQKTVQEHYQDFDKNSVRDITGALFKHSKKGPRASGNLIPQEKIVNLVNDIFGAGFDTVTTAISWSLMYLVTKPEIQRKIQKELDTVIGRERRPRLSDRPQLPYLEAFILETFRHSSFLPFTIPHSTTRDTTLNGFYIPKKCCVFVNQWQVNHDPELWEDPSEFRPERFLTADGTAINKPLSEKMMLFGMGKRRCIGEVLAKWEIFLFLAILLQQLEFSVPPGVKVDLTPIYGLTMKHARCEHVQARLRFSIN
Chain of Voltage-gated inwardly rectifying potassium channel KCNH2 (Homo sapiens) (Q12809 whole entry, looked up): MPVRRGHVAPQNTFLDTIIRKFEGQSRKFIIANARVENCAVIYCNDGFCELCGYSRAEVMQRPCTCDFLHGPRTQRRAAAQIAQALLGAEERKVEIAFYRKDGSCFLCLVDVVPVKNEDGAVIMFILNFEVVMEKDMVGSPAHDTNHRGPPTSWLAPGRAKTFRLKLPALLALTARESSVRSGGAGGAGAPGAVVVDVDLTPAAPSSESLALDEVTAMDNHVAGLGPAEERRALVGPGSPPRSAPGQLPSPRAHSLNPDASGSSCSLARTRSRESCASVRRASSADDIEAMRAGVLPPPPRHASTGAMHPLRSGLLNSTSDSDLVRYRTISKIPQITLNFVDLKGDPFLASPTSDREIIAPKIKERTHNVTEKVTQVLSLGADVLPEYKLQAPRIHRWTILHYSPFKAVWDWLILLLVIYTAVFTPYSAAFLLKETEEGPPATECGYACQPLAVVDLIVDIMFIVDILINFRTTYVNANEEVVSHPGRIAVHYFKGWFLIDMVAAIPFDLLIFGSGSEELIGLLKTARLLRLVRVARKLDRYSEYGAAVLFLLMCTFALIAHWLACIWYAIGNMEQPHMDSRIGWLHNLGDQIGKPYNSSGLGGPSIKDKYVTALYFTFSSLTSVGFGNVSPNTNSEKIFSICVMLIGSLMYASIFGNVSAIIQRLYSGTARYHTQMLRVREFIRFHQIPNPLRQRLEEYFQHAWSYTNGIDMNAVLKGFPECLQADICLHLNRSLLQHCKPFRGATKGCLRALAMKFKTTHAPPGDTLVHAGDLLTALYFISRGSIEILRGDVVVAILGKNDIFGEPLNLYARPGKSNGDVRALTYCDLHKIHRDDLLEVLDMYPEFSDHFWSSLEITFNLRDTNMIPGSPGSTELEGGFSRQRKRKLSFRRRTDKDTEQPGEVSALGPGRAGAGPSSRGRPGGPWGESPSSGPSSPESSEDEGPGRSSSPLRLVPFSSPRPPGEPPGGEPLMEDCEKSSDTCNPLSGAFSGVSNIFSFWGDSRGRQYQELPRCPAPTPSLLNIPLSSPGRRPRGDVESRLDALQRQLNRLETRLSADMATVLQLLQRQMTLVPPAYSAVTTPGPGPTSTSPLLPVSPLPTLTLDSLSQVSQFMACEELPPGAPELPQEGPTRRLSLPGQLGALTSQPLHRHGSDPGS
Chain of Cytochrome P450 2D6 (Homo sapiens) (P10635 whole entry, looked up): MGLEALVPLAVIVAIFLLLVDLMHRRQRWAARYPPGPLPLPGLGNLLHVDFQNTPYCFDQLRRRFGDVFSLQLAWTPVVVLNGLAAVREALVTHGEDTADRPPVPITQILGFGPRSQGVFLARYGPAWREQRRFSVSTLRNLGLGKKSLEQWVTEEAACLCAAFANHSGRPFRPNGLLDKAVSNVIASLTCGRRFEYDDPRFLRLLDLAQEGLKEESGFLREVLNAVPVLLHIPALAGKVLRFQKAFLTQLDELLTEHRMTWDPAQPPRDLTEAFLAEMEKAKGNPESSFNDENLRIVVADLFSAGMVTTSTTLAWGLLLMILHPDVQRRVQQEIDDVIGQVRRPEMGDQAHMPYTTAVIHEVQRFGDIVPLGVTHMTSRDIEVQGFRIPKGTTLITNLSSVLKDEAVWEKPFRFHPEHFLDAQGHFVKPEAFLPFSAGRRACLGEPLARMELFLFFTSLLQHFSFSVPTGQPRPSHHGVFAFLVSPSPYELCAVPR

Cc1occc(=O)c1O
71 µM (active) and inactive: [14]
inactive: [1] | [2] | [3] | [4] | [5] | [6] | [7] | [8] | [9] | [10] | [11] | [12] | [13] | [15] | [16]

O=C(O)c1ccccc1C(c1ccc(O)cc1)c1ccc(O)cc1
inactive: [1] | [2] | [3] | [4] | [5] | [6] | [7] | [8] | [9] | [10] | [11] | [13] | [14] | [15] | [16]
2.44 µM (active) and inactive: [12]

O=C(O)c1cc(C(=O)O)cc(S(=O)(=O)O)c1
inactive: [1] | [2] | [17] | [3] | [4] | [7] | [8] | [9] | [10] | [11] | [12] | [14] | [18] | [16]
active: [13] 36 µM
inactive and 39.9 µM (active): [15]

Cc1ccc(S(N)(=O)=O)cc1
inactive: [1] | [2] | [17] | [3] | [4] | [5] | [6] | [7] | [8] | [9] | [11] | [12] | [13] | [15] | [16]
19.9 µM (active) and inactive: [14]

CCCCCCOCCO
inactive: [1] | [2] | [17] | [3] | [4] | [7] | [8] | [9] | [10] | [11] | [12] | [13] | [14] | [18] | [15] | [16]

CCC(O)OCCCOC (configuration not stated)
inactive: [1] | [2] | [3] | [4] | [5] | [6] | [8] | [10] | [11] | [13] | [18] | [15] | [16]
5.59 µM (active) and inactive: [9]
22.4 µM (active) and inactive: [7]
11.1 µM (active) and inactive: [12]
41 µM (active) and inactive: [14]

CC(C)CC(=O)CC(C)C
inactive: [1] | [2] | [17] | [3] | [4] | [7] | [8] | [9] | [11] | [12] | [13] | [14] | [15] | [16]

O=C=NCCCCCCN=C=O
47.5 µM (active) and inactive: [12]
69.4 µM (active) and inactive: [14]
53.3 µM (active) and inactive: [9]
inactive: [1] | [2] | [17] | [3] | [4] | [5] | [6] | [7] | [8] | [11] | [13] | [15] | [16]

COc1ccc2cc([C@H](C)C(=O)O)ccc2c1
inactive: [1] | [2] | [17] | [3] | [4] | [7] | [11]

CCCCCCCCC/C=C/CC1CC(=O)OC1=O (configuration not stated)
active: [18] 80 µM and 39.9 µM
inactive and 39.9 µM (active): [13]
inactive: [1] | [2] | [17] | [3] | [4] | [7] | [8] | [9] | [10] | [11] | [12] | [15] | [16]

COc1ccc(Nc2ccccc2)c(C)c1
inactive and 3.17 µM (active): [14]
inactive and 54.5 µM (active): [12]
inactive: [1] | [2] | [3] | [4] | [5] | [6] | [7] | [8] | [9] | [10] | [11] | [13] | [16]
inactive and 11.2 µM (active): [15]

O=S(=O)(O)c1ccc2ccccc2c1
inactive: [1] | [2] | [3] | [4] | [5] | [6] | [7] | [8] | [9] | [10] | [11] | [12] | [13] | [14] | [18] | [15] | [16]
